Hits are enriched below; roughly 6.2% of the tested compounds scored in any of these assays.
HT1080-NT tox = kills 2HG-producing HT-1080-NT fibrosarcoma cells; 360,000 compounds, 1.6% hits; HT-1080-NT fibrosarcoma viability, CellTiter-Glo ATP luminescence, 48 h; Potency, µM (series often up to 46.1 µM), for the others: top-dose activity, negative = less viability, actives largely listed as cytotoxic;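 further: NT is the 2HG producing partner of a matched IDH1 knockdown line; 0% = DMSO-treated cells and -100% = media-only wells without cells; nearly all actives have a fitted effect of over 55% in size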
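Viability of the 2HG-overproducing fibrosarcoma line after 48 hours of compound exposure at 37 degrees C was determined by luminescence with CellTiter-Glo, and concentration-effect curves were then fitted and categorized.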
KB-3-1 cytotox = KB-3-1 parental cell cytotoxicity | 400,000 compounds, 1.4% hits | AID 1347075 | KB-3-1 viability, CellTiter-Glo ATP luminescence, 72 h | Potency, µM (top dose mostly 46.1 µM), actives largely listed as cytotoxic; further: on the % scale 0 is the no-effect control and ±100 the full control effect; nearly all actives have a fitted effect of over 60% in size
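Viability of parental KB-3-1 cells, measured by CellTiter-Glo luminescence, followed a 72 h incubation at 37 °C with pinned compounds in phenol-red-free DMEM containing 10% FBS.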
ATXN viability = viability counter-screen for ATXN expression inhibitors; S2 cells (HEK-293 line with an ATXN2-luciferase reporter) viability, CellTiter-Fluor protease fluorescence, 24 h; Potency, µM (titrated, usually from 56.7 µM), usual class: cytotoxic; 400,000 compounds, 0.49% hits; further: nearly all actives have a fitted effect of over 40% in size
HT1080 IDH1KD tx = toxicity to HT-1080 IDH1 knockdown cells (counter line). HT-1080 IDH1 knockdown viability, ATP luminescence, 48 h. Potency, µM (series often up to 46.1 µM), without a hit: top-dose activity, negative = toxicity, usual class: cytotoxic. 360,000 compounds, 2% hits. AID 686971;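 further: 0% = DMSO wells and -100% = cell-free medium wells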
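CellTiter-Glo luminescence after 48 h compound exposure at 37 degrees C of IDH1-knockdown HT-1080 cells in 5% FBS RPMI. %Activity scaled between DMSO wells and cell-free media wells, with curves fitted and assigned curve classes.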
ATXN2 expr inh = ATXN2 expression inhibition; HEK-293 ATXN2-luciferase reporter, luminescence, 24 h; AID 1745845; 360,000 compounds, 0.72% hits; Potency, µM (highest dose often 57 µM), for the others: at the top dose activity change, negative = inhibition, hits mostly inhibitors; further: on the % scale 0 is the no-effect control and ±100 the full control effect; nearly all actives have a fitted effect of over 55% in size
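ATXN2-luciferase reporter cells (luciferase flanked by upstream and downstream ATXN2 gene portions) were treated 24 h at 37 °C with compounds at up to 57 uM. SteadyGlo luminescence gave expression; GF-AFC fluorescence gave viability.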
KB-V1 MDR tox = KB-V1 MDR subline cytotoxicity. AID 1347076. Potency, µM (doses to about 46.1 µM), hits mostly cytotoxic. 400,000 compounds, 3.4% hits. KB-V1 MDR cells viability, CellTiter-Glo, 72 h; further: on the % scale 0 is the no-effect control and ±100 the full control effect; nearly all actives have a fitted effect of over 60% in size
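KB-V1 cells (P-gp-expressing MDR subline of KB-3-1) in phenol-red-free DMEM with 10% FBS were exposed to library compounds over a concentration series for 72 h at 37 degrees C. Viability read by CellTiter-Glo luminescence; concentration-effect curves fitted after normalization.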
An asterisk follows results filed as active; ! = not confirmed by another sample; [ ] = another dose, or the depositor's remark. The call rests on the fitted dose curve; in most records, active means well fitted curve in the direction sought with a large enough effect; inconclusive means small, poorly fitted or top-dose-only effect, or another doubt; inactive means no such curve, though single readings can be large; an effect the other way counts as inactive or inconclusive. Potency means the concentration at half of the fitted maximal effect.

For Cc1ccc2[nH]c3c(=O)n(CC(=O)N(C)Cc4ccccc4)ncc3c2c1 the results were KB-3-1 cytotox inactive, ATXN viability inconclusive, ATXN2 expr inh -7.8% and KB-V1 MDR tox inactive.
For C/C=C(\C)C(=O)OC1[C@H](OC(C)=O)C2(CO)C(CC1(C)C)C1=CCC3C4(C)CCC(O[C@@H]5O[C@H](C(=O)O)[C@@H](O[C@@H]6O[C@H](CO)[C@@H](O)[C@H](O)[C@H]6O)[C@H](O)[C@H]5O[C@H]5O[C@H](CO)[C@@H](O)[C@H](O)[C@H]5O)[C@](C)(CO)C4CCC3(C)[C@]1(C)C[C@H]2O (some centres not stated) the results were KB-3-1 cytotox inactive, ATXN viability 14.1µM*, ATXN2 expr inh 8.91µM* and KB-V1 MDR tox inconclusive.
Screening Clc1cccc[n+]1CCCCCC[n+]1ccccc1Cl returned KB-3-1 cytotox inactive and KB-V1 MDR tox inactive.
`COc1ccc(-c2nnc(-c3cccs3)o2)cc1OC` gave HT1080-NT tox -1.9%, KB-3-1 cytotox inactive, ATXN viability inactive, HT1080 IDH1KD tx -22.1%, ATXN2 expr inh 35.2% and KB-V1 MDR tox 6.51µM*.
`Cc1cc(NC(=O)CCCS(=O)(=O)c2nc(-c3cccs3)cc(C(F)(F)F)n2)no1` gave HT1080-NT tox 5.8µM*, KB-3-1 cytotox 13µM*, ATXN viability 28.2µM*, HT1080 IDH1KD tx 5.8µM*, ATXN2 expr inh inconclusive and KB-V1 MDR tox inactive.
`Cc1ccc(/C=C2\SC(=S)N(CCCC(=O)Nc3ccccn3)C2=O)cc1` gave HT1080-NT tox 0.2%, KB-3-1 cytotox inconclusive, ATXN viability inactive, HT1080 IDH1KD tx -6.7%, ATXN2 expr inh 3.16µM* and KB-V1 MDR tox inconclusive.
`CC(=O)N(c1ccc2ccccc2c1)C1SC(=O)N(c2cccc(C)c2)C1=O` (configuration not stated) gave HT1080-NT tox 23.6% and HT1080 IDH1KD tx 0.1%.
O=C(N/N=C/c1cc(O)ccc1Br)c1cccnc1 was read as HT1080-NT tox inconclusive, KB-3-1 cytotox 20.6µM*, ATXN viability inconclusive, HT1080 IDH1KD tx inconclusive, ATXN2 expr inh 2.82µM* and KB-V1 MDR tox inactive.
Nc1ccc(S(=O)(=O)N2CCOCC2)cc1 was read as KB-3-1 cytotox inconclusive and KB-V1 MDR tox inactive.
For COc1ccc(CC(=O)Nc2ccccc2-c2ccccc2)cc1OC the results were HT1080-NT tox -7.4%, KB-3-1 cytotox inconclusive, ATXN viability inactive, HT1080 IDH1KD tx -9.1%, ATXN2 expr inh -26.1% and KB-V1 MDR tox 14.6µM*.
Clc1cccc(OCCN2CCN(CCOc3cccc(Cl)c3)CC2)c1 was read as HT1080-NT tox inconclusive, KB-3-1 cytotox 16.4µM*, ATXN viability inconclusive, HT1080 IDH1KD tx inconclusive, ATXN2 expr inh inconclusive and KB-V1 MDR tox inactive.
CC(=O)Nc1ccc(C)cc1-c1nc2ccccc2n(CC(=O)Nc2cc(Cl)ccc2C)c1=O was read as KB-3-1 cytotox inactive and KB-V1 MDR tox inactive.
Screening Cc1oc2c(c1C(=O)c1ccccc1)C(=O)C(=O)c1ccccc1-2 returned HT1080-NT tox 18.4µM*, KB-3-1 cytotox inconclusive, HT1080 IDH1KD tx 18.4µM*, ATXN2 expr inh 3.55µM* and KB-V1 MDR tox inactive.
For COc1ccc(C2Nc3ccc(NC(C)=O)cc3C(=O)N2Cc2ccccc2)cc1COc1ccc(NC(C)=O)cc1 (configuration not stated) the results were HT1080-NT tox 11.3% and HT1080 IDH1KD tx 13.8%.
`O=C(Nc1ccc(F)cc1F)c1cc(-c2ccc(Cl)cc2)on1` gave KB-3-1 cytotox inactive, ATXN viability inactive, ATXN2 expr inh 10.4% and KB-V1 MDR tox inactive.
CCCCN(C)C(=O)c1sc(=O)n(Cc2ccc(Cl)c(Cl)c2)c1C was read as HT1080-NT tox -2.5%, KB-3-1 cytotox inactive, ATXN viability inactive, HT1080 IDH1KD tx -16.0%, ATXN2 expr inh -35.9% and KB-V1 MDR tox inconclusive.
`COc1ccc2cc(Br)ccc2c1CC(=O)NC1CC(C)(C)NC(C)(C)C1` gave HT1080-NT tox inconclusive, KB-3-1 cytotox inactive, ATXN viability inactive, HT1080 IDH1KD tx 16.4µM*, ATXN2 expr inh inconclusive and KB-V1 MDR tox inconclusive.
